Several values for one entry are separate records, joined by “and”; a condition that tells them apart may be missing. Identical values can stand only once. Results filed as inconclusive are left out. Unmarked numbers belong to inactive results. Activity calls are given as the source filed them. The call rests on the fitted dose curve; in most records, active means well fitted activation curve with a large enough effect; inconclusive means small, poorly fitted or top-dose-only effect; inactive means no such curve, though single readings can be large or run the other way.
Assay: Confirmation Concentration-Response Assay for Enhancers of SMN2 Splice Variant Expression for Probe SAR
Conditions: HEK293 SMN2 exon7 splicing luciferase reporter, luminescence; series mostly up to 46.1 µM; activation: at the top concentration
Source text: NIH Chemical Genomics Center [NCGC] NIH Molecular Libraries Probe Production centers Network [MLPCN] MLPCN Grant: R03 MH084179-01 Assay Submitter (PI): Elliot Androphy NCGC Assay Overview: Spinal muscular atrophy (SMA) is caused by insufficient levels of the survival motor neuron protein SMN. The SMN locus on chromosome 5q13 contains two inverted copies of SMN called SMN1 and SMN2 which are 99% identical at the amino acid level. SMN1 is a fully functional protein and SMN2 skips exon 7 90% of the time. Skipping of exon 7 produces non-functional protein product. 10% of the SMN2 protein includes exon 7 and is fully functional. In the SMA disease state, mutations in the SMN1 locus are the cause of the disease state. Because only 10% of SMN2 is of the fully functional form, it is not sufficient to overcome the deficiency produced by the loss of the SMN1 product. A therapy that either increase the amount of SMN2 product made or to increase the inclusion of exon 7 has been proposed for the treatment of SMA. We have designed an assay to identify small molecules that can increase the amount of functional SMN2 product by appending a luciferase reporter gene after the native SMN2 gene, such that inclusion of exon 7 in the expressed product places the luciferase sequence in frame, thus generating functional luciferase enzyme.
NCGC Assay Protocol Summary: This screen utilizes a luciferase reporter gene assay, combining the promoter with the major portion of the native SMN2 cDNA (exons 1 -7, intron 8 , exon 8 fused to luciferase) stably expressed in HEK293 cells. Compounds that increase luciferase signal presumably enhance expression of the functional SMN2 splice variant. Passaging media contained DMEM w/ glutamax (+phenol red) 10% FCS, 1x pen/strep, 200 ug/ml hygro, 1x sodium pyruvate. Assay media contained DMEM w/ glutamax (-phenol red) 10% FCS, 1x pen strep, 1x pyruvate Sequence, Parameter, Value, Description (1) Cells, 5 uL, 2000 cells/well, 1536 TC treated White solid bottom plate (2) Time, 10-12 hours, 37C 5% CO2 (3) Compound, 23 nl, MLSMR Library (4) Control Compound, 23 nL, Sodium butyrate st 4.5mM (final) conc (5) Time, 30-36 hours, 37C 5% CO2 (6) Reagent, 3 ul, One Glo (TM) from Promega (7) Time, 5-15 minutes, Room temp (8) Detector, Viewlux: luminescent read, 60 second integration, high speed 2x binning Keywords: Spinal muscular atrophy, SMA, SMN2, high throughput screening, MLSMR, MLPCN, NIH Roadmap, qHTS and NCGC

Q: For `COc1ccc(-c2csc(N3CCC(C(N)=O)CC3)n2)cc1`, which Potency is on record?
A: 4.34 µM (active)

Q: For `Cc1ccc(-c2csc(N3CCC(C(N)=O)CC3)n2)cc1`, which Potency is on record?
A: 0.772 µM (active)

Q: With `NC(=O)C1CCN(c2nc(-c3ccc4occc(=O)c4c3)cs2)CC1` as the molecule, how does the Potency read?
A: 7.72 µM (active)

Q: Which “activation” value does the source give for `NC(=O)C1CCN(c2nc(-c3ccccc3C(F)(F)F)cs2)CC1` here?
A: -39.3%

Q: Which “activation” value does the source give for `CS(=O)(=O)c1cccc(-c2csc(N3CCC(C(N)=O)CC3)n2)c1` here?
A: 4.76%

Q: Which Potency does the source give for `NC(=O)C1CCN(c2nc(-c3ccc(F)cc3)cs2)CC1` here?
A: 3.45 µM (active)

Q: With `NC(=O)C1CCN(c2nc(-c3cc4ccccc4o3)cs2)CC1` as the molecule, how does the Potency read?
A: 8.67 µM (active)

Q: Which “activation” value does the source give for `NC(=O)C1CCN(c2nc(-c3cccnc3)cs2)CC1` here?
A: 0%

Q: With `NC(=O)C1CCN(c2nc(-c3ccc4ccccc4c3)cs2)CC1` as the molecule, how does the Potency read?
A: 4.87 µM (active)

Q: Which Potency does the source give for `CC(=O)c1ccc(-c2csc(N3CCC(C(N)=O)CC3)n2)cc1` here?
A: 7.72 µM (active)

Q: With `NC(=O)C1CCN(c2nc(-c3ccccc3F)cs2)CC1` as the molecule, how does the Potency read?
A: 1.37 µM (active)

Q: With `NC(=O)C1CCN(c2nc(-c3ccc4c(c3)OCCO4)cs2)CC1` as the molecule, how does the Potency read?
A: 0.688 µM (active)

Q: With `Cc1noc(C)c1-c1csc(N2CCC(C(N)=O)CC2)n1` as the molecule, how does the “activation” value read?
A: 14.3%

Q: For `NC(=O)C1CCN(c2nc(-c3ccccc3Br)cs2)CC1`, which “activation” value is on record?
A: -21.4%

Q: For `NC(=O)C1CCN(c2nc(-c3cccc(N)c3)cs2)CC1`, which “activation” value is on record?
A: -14.3%

Q: For `NC(=O)C1CCN(c2nc(-c3ccccc3-c3ccccc3)cs2)CC1`, which “activation” value is on record?
A: 5%

Q: With `CN(C)c1ccccc1-c1csc(N2CCC(C(N)=O)CC2)n1` as the molecule, how does the “activation” value read?
A: 19%

Q: With `NC(=O)C1CCN(c2nc(-c3ccc(Br)cc3)cs2)CC1` as the molecule, how does the Potency read?
A: 708 nM (active) and 772 nM (active)

Q: For `Cn1ccc2cc(-c3csc(N4CCC(C(N)=O)CC4)n3)ccc21`, which Potency is on record?
A: 4.34 µM (active)

Q: For `NC(=O)C1CCN(c2nc(-c3cccs3)cs2)CC1`, which Potency is on record?
A: 7.72 µM (active)

Q: Which “activation” value does the source give for `CS(=O)(=O)c1ccccc1-c1csc(N2CCC(C(N)=O)CC2)n1` here?
A: -23.8%

Q: With `CN(C)c1cccc(-c2csc(N3CCC(C(N)=O)CC3)n2)c1` as the molecule, how does the Potency read?
A: 0.688 µM (active)

Q: With `CC(=O)c1cccc(-c2csc(N3CCC(C(N)=O)CC3)n2)c1` as the molecule, how does the Potency read?
A: 3.87 µM (active)

— PubChem BioAssay AID2514 (National Center for Advancing Translational Sciences (NCATS), 2010)
